# Reference: ChEMBL document CHEMBL3988442, “University of Dundee, Small-Polar-MMV Screening Library” (2021)
# Hit rate of the full screen: of about 66,000 compounds, about 960 (1.5%) showed an effect of 50% or more. The sample as a whole holds a higher share of strong results than the screen did.
# Test system: Trypanosoma brucei
# Test: Trypanosoma brucei 72 hour study
# Assay type: functional, organism-based
# Set-up: scale not given: in the data most compounds retested in dose-response had high values
structure (smiles),measurement,setting,value
CCN1CCC2(CC1)CC(NCc1ccncc1)c1ccccc1O2.O=C(O)C(F)(F)F.O=C(O)C(F)(F)F.O=C(O)C(F)(F)F (stereo not drawn),Percent Effect,"30 µM, 30.03 µM",1.43%
O=C(CN1CCC(c2ccnn2CCO)CC1)NCc1ccco1,Percent Effect,10 µM,-47.08%
O=C(O)C(F)(F)F.O=C(c1ccno1)N1CC[C@@H]2O[C@H](COCCN3CCCC3)CC[C@@H]21,Percent Effect,"30 µM, 30.03 µM",39.45%
CCCN(Cc1nc2ccccc2[nH]1)Cc1ccccc1OC,Percent Effect,"30.3 µM, […]",15.38%
CCCN(Cc1cnc2ccccc2n1)Cc1ccccc1OC,Percent Effect,"30.3 µM, […]",99.59%
CCCN(Cc1ccccn1)Cc1ccccc1OC,Percent Effect,"30.3 µM, […]",-7.297%
Cc1cccc(CN2CCn3cc(Cn4cccn4)nc3C2)n1.O=C(O)C(F)(F)F.O=C(O)C(F)(F)F.O=C(O)C(F)(F)F,Percent Effect,"30 µM, 30.03 µM",-12.32%
O=C(O)C(F)(F)F.O=C(c1cnccn1)N1CCOC2(CCCN(c3ncccc3F)C2)C1 (stereo not drawn),Percent Effect,"30.3 µM, […]",-33.25%
O=C(O)C(F)(F)F.O=C(c1ccnnc1)N1CC[C@]2(C[C@H](Oc3ncccc3F)CO2)C1,Percent Effect,"30 µM, 30.03 µM",-5.807%
Cn1ccc(CNC(=O)Nc2ccc(S(=O)(=O)C(F)F)cc2)c1,Percent Effect,"30 µM, 30.03 µM",-7.299%
COc1ccc(CNC(=O)Nc2ccc(S(=O)(=O)C(F)F)cc2)cc1,Percent Effect,"30 µM, 30.03 µM",-8.777%
CN(C)c1ccc(CNC(=O)Nc2ccc(S(=O)(=O)C(F)F)cc2)cc1,Percent Effect,"30 µM, 30.03 µM",71.22%
COCCNC(=O)CN1CCN(c2nc(C)cs2)CC1,Percent Effect,10 µM,-57.99%
CC(C)C(=O)Nc1ccc(Oc2ccc3c(c2)OCO3)nc1,Percent Effect,"30 µM, 30.03 µM",-14.33%
CCC(=O)NCCCn1c(-c2cccnc2C)cc2cccnc21.Cl,Percent Effect,"30.3 µM, […]",-13.2%
CCN(Cc1cccs1)C(=O)c1ccc(=O)n(C)c1,Percent Effect,"30.3 µM, […]",-2.313%
COCCN(Cc1cccs1)C(=O)c1ccc(=O)n(C)c1,Percent Effect,"30.3 µM, […]",-3.424%
CN(Cc1cccs1)C(=O)c1ccc(=O)n(C)c1,Percent Effect,"30.3 µM, […]",98.98%
CC(=O)c1c(C)nn(CC(=O)Nc2ccc(F)cc2)c1C,Percent Effect,"30.3 µM, […]",-35.96%
COc1ccc(NC(=O)Cn2nc(C)c(C(C)=O)c2C)cc1,Percent Effect,"30.3 µM, […]",101.9%
COc1ccc(NC(=O)Cn2nc(C)c(C)cc2=O)cc1,Percent Effect,"30 µM, 30.03 µM",-33.88%
COc1ccc(NC(=O)Cn2nc(C)c(C)cc2=O)cc1OC,Percent Effect,"30.3 µM, […]",-10.01%
Cc1cc(=O)n(CC(=O)Nc2ccc(Cl)cc2)nc1C,Percent Effect,"30 µM, 30.03 µM",-26.52%
CC(=O)c1c(C)nn(CC(=O)Nc2ccc(Br)cc2)c1C,Percent Effect,"30.3 µM, […]",101.3%
Cc1ccc(Nc2nccc(C3CCN(CC(N)=O)C3)n2)nc1 (stereo not drawn),Percent Effect,"30.3 µM, […]",-50.23%
O=C(O)C(F)(F)F.O=C(c1ccccc1)N1CCC[C@]2(C[C@@H](OCc3ccccn3)CO2)C1,Percent Effect,"30.3 µM, […]",-136.6%
O=C(C1CC1)N1CCCC1c1nnc2n1CCCCC2 (stereo not drawn),Percent Effect,"30 µM, 30.03 µM",-31.5%
CN(C)C(=O)CN1CCn2cc(Cn3cccn3)nc2C1.O=C(O)C(F)(F)F.O=C(O)C(F)(F)F,Percent Effect,"30 µM, 30.03 µM",-43.32%
CCNc1cc2c(nn1)CCN(C(=O)c1cc3cccc(C)c3o1)C2,Percent Effect,10 µM,-32.26%
same,Percent Effect,"30.3 µM, […]",29.79%
CC(C)CN1Cc2nc(N3CCCC(C)C3)ncc2C1=O (stereo not drawn),Percent Effect,"30 µM, 30.03 µM",-5.722%
Cl.Cl.O=C(CN1CCN(CC(O)C2CC2)CC1)NCc1ccccc1Cl (stereo not drawn),Percent Effect,"30.3 µM, […]",-15.94%
COc1ccc(C(=O)NCCCOC(C)c2ccccc2)c(OC)c1 (stereo not drawn),Percent Effect,"30.3 µM, […]",17.87%
OC(CNc1ncnc2c1CCNCC2)C(F)(F)F (stereo not drawn),Percent Effect,"30 µM, 30.03 µM",-18.54%
OC(CNc1nc(C2CCCC2)nc2c1CCNCC2)C(F)(F)F (stereo not drawn),Percent Effect,"30 µM, 30.03 µM",99.48%
Cc1nc2c(c(NCC(O)C(F)(F)F)n1)CCNCC2 (stereo not drawn),Percent Effect,"30 µM, 30.03 µM",-77.95%
N#Cc1cccc(CN2CCC3(CC2)CC(c2ccncc2)C(=O)N3)c1.O=C(O)C(F)(F)F.O=C(O)C(F)(F)F (stereo not drawn),Percent Effect,"30 µM, 30.03 µM",43.46%
CCOc1ncccc1NC(=O)c1cc(C)c(C)s1,Percent Effect,"30 µM, 30.03 µM",63.47%
CCOc1ncccc1NC(=O)c1ccc(C)s1,Percent Effect,"30 µM, 30.03 µM",-25.8%
CCOc1ncccc1NC(=O)c1cc(C)sc1C,Percent Effect,"30 µM, 30.03 µM",-36.47%
Cc1cnc(N2CCc3c(CN(C)Cc4ccco4)cncc3C2)nc1,Percent Effect,"30.3 µM, […]",5.943%
CCS(=O)(=O)c1ccccc1N1CCC(NC(=O)NC2CCCC2)CC1,Percent Effect,"30 µM, 30.03 µM",7.94%
Cc1cccc2nc(-c3nc4c([nH]3)CCCNC4=O)cn12,Percent Effect,"30 µM, 30.03 µM",66.46%
CC1(C(=O)N2CCOCC2)CNCCO1.Cl (stereo not drawn),Percent Effect,"30.3 µM, […]",-3.709%
C/C=C(\C)CN(CCN1CCOCC1)Cc1ccco1,Percent Effect,"30.3 µM, […]",-0.5994%
O=C1CC2(CCN(Cc3ccoc3)CC2)CN1Cc1cc(F)cc(F)c1,Percent Effect,"30 µM, 30.03 µM",-15.51%
Cc1cc(C(=O)NCc2cc(C)oc2C)no1,Percent Effect,"30 µM, 30.03 µM",-30.84%
CNC(=O)CN1CCOCC2(C1)CN(C(=O)C(C)C)CCO2.O=C(O)C(F)(F)F (stereo not drawn),Percent Effect,"30 µM, 30.03 µM",-6.033%
Cc1cc(C)c2cc(CNCc3ccc(C)o3)c3nn(C)c(=O)n3c2c1,Percent Effect,"30.3 µM, […]",-8.702%
Cc1ccc(CN(Cc2ccccn2)C2CC(C)(C)NC(C)(C)C2)s1.O=C(O)CC(O)(CC(=O)O)C(=O)O,Percent Effect,"30.3 µM, […]",71.04%
O=C(O)c1ccccc1-c1c(-c2ccccc2)ncn1C[C@H]1CCCN1,Percent Effect,"30 µM, 30.03 µM",7.799%
CN(Cc1ccccn1)C1COC2(CCN(Cc3cccnc3)CC2)C1 (stereo not drawn),Percent Effect,"30 µM, 30.03 µM",-2.463%
COc1ccc(CN2CCc3nc4ccsc4c(=O)n3CC2)c(C)c1C,Percent Effect,"30.3 µM, […]",7.671%
COc1ccccc1CC1CCN(C(=O)CCN2CCOC2=O)CC1,Percent Effect,"30.3 µM, […]",4.544%
CCc1ccc(NC(=O)N2C[C@H]3C[C@H](C(=O)NC4CCC4)[C@@H](C2)O3)cc1,Percent Effect,"30.3 µM, […]",-16.27%
Cc1cc(C2NC(=O)CN2Cc2ccc(Br)cc2)cc(C)c1O (stereo not drawn),Percent Effect,"30 µM, 30.03 µM",94.42%
CC1=CC[C@@H]2CN(C(=O)c3ccc(-c4nc[nH]n4)cc3)C[C@@H]2C1,Percent Effect,"30 µM, 30.03 µM",36.48%
CN1CC2(CCN(Cc3cccnc3)CC2)c2cccc(F)c21.Cl,Percent Effect,"30.3 µM, […]",100.8%
Cc1ccc(N2CCC3(CN(Cc4ccncc4)CCC3(F)F)C2)nn1.O=C(O)C(F)(F)F.O=C(O)C(F)(F)F (stereo not drawn),Percent Effect,"30.3 µM, […]",-39.6%
Cc1nc(C2(O)CCCNCC2)sc1CCOc1ccccc1.Cl (stereo not drawn),Percent Effect,"30.3 µM, […]",41.97%
Cc1cc(C)c2cc(CNC3CCCCC3)c3nn(C)c(=O)n3c2c1,Percent Effect,"30.3 µM, […]",100.6%
CC(C)C1CC(=O)Nc2c1cnn2Cc1ccco1 (stereo not drawn),Percent Effect,"30 µM, 30.03 µM",5.524%
NC(=O)NCC1CCCCN1C(=O)c1cccc(Cl)c1 (stereo not drawn),Percent Effect,"30.3 µM, […]",-13.75%
Cc1nnc([C@@]23CCO[C@@H]2CCN(S(=O)(=O)c2ccccc2)C3)o1,Percent Effect,"30.3 µM, […]",-46.55%
O=C(O)C(F)(F)F.O=C([C@@H]1CC[C@@H]2[C@@H](CCN2c2ccncn2)O1)N1CCCCO1,Percent Effect,"30.3 µM, […]",-55.7%
Cc1nc[nH]c1CN(Cc1ccccc1)C1CC(C)(C)NC(C)(C)C1.O=C(O)CC(O)(CC(=O)O)C(=O)O,Percent Effect,"30.3 µM, […]",9.969%
COc1cc(CCC(=O)N2CCC(c3cc4nccnc4[nH]3)CC2)on1,Percent Effect,"30.3 µM, […]",60.69%
O=C(O)C(F)(F)F.O=C(O)C(F)(F)F.O=C1NC2(CCN(Cc3ccc(F)cc3)CC2)CC1c1ccncc1 (stereo not drawn),Percent Effect,"30 µM, 30.03 µM",28.32%
CCn1ccnc1CN1CCCC(CO)(Cc2cccc(Cl)c2)C1 (stereo not drawn),Percent Effect,"30 µM, 30.03 µM",109.3%
COC(=O)c1ccc(N2CCN(C(=O)c3cnc(C)cn3)C(C)C2)cc1 (stereo not drawn),Percent Effect,"30.3 µM, […]",8.397%
CCN(CC)S(=O)(=O)c1ccc(CNC(=O)N2CCC(C#N)CC2)cc1,Percent Effect,"30 µM, 30.03 µM",70.46%
CCC(C)Oc1ccc(CNCCc2c[nH]cn2)cc1Cl (stereo not drawn),Percent Effect,"30 µM, 30.03 µM",-7.702%
CCCN1C[C@H](NC(=O)c2ccccc2F)[C@@H](c2ccc(OC)cc2)C1,Percent Effect,"30.3 µM, […]",-8.438%
CC(C)SCC(=O)NCc1cc2n(n1)CCCN(C1CCCCC1)C2,Percent Effect,"30 µM, 30.03 µM",-6.203%
Cc1ccc2c(c1)CN(C(=O)c1cccnc1)C(CN(C)C)CO2.Cl (stereo not drawn),Percent Effect,"30.3 µM, […]",-3.741%
CNC(=O)[C@@H]1CCO[C@@H]2CCN(Cc3ccsc3)C[C@H]21.O=C(O)C(F)(F)F,Percent Effect,"30.3 µM, […]",-300.6%
Cc1cc2occ(CC(=O)N3CCC(O)(CN(C)C)C3)c2cc1Cl (stereo not drawn),Percent Effect,"30.3 µM, […]",99.94%
Cc1nsc(C(=O)NCCCc2ccccc2)n1,Percent Effect,"30 µM, 30.03 µM",-6.915%
COc1cccc(-c2cc(NCC(=O)O)nc3[nH]ccc23)n1,Percent Effect,"30.3 µM, […]",-16.38%
CC[C@H](C)[C@H](N)C(=O)N1CC(=O)c2sc(NCc3ccccc3)nc2C1,Percent Effect,"30.3 µM, […]",35.54%
CC(=O)N1CCN(C(=O)c2cnc(OC(C)C)c(Cl)c2)CC1,Percent Effect,"30.3 µM, […]",-3.997%
Cl.O=C(NCc1ccccc1)C1=NOC2(CCNC2)C1 (stereo not drawn),Percent Effect,"30 µM, 30.03 µM",2.25%
Fc1ccccc1CC1CCN(Cc2cscn2)CC1,Percent Effect,"30 µM, 30.03 µM",-2.509%
O=C(Nc1ccncc1)N(CCO)Cc1ccsc1,Percent Effect,"30.3 µM, […]",7.021%
COc1cccc(N2CCN(CC(O)c3ccc(C)cc3)CC2)c1 (stereo not drawn),Percent Effect,"30 µM, 30.03 µM",17.53%
COc1c(C)cnc(CN(C)C2CCN(C3CCOCC3)CC2)c1C,Percent Effect,"30 µM, 30.03 µM",-11.24%
CCn1nc(C)c2nc(C(C)C)nc(NCC(=O)N3CCOCC3)c21,Percent Effect,"30.3 µM, […]",-23.63%
O=C(C[C@@H]1COC[C@H]2CN(C(=O)c3ccccn3)C[C@@H]12)N1CCCC1.O=C(O)C(F)(F)F,Percent Effect,"30 µM, 30.03 µM",-14.99%
CNCC(=O)Nc1ccc(-c2cnc(NCCS(C)(=O)=O)nc2)cc1,Percent Effect,"30.3 µM, […]",-12.7%
CC(C)CC(=O)NC[C@H]1CC[C@H](C(c2ccccn2)N(C)C)CC1 (stereo partly drawn),Percent Effect,"30.3 µM, […]",-15.36%
Cc1ccsc1C(=O)NCc1ccnc(C2CCCOC2)n1 (stereo not drawn),Percent Effect,"30.3 µM, […]",54.51%
CCCN(C(=O)c1cnccn1)c1nc2c(s1)CCc1c-2cnn1C,Percent Effect,"30.3 µM, […]",47.96%
Cc1occc1C(=O)NCC(=O)N(C)CCCOc1ccc(F)cc1,Percent Effect,"30 µM, 30.03 µM",95.62%
O=C(O)C(F)(F)F.O=C(O)C(F)(F)F.O=C(c1n[nH]c2c1CN(C1CCOC1)CC2)N1CCCC1 (stereo not drawn),Percent Effect,"30.3 µM, […]",8.032%
CC(C)CCNc1nc(C(=O)NC2CC2)cs1,Percent Effect,"30 µM, 30.03 µM",-29.09%
CC1N(c2cnn(C)c2)C(=O)COC12CCN(c1ccccn1)CC2.O=C(O)C(F)(F)F (stereo not drawn),Percent Effect,"30.3 µM, […]",-14.53%
COCCN1CCC(CNC(=O)Nc2ccc(-c3ccccc3)cc2)C1 (stereo not drawn),Percent Effect,"30.3 µM, […]",100.6%
O=C(CCN1CCc2ccccc21)N1C[C@@H](O)[C@H](N2CCCC2)C1,Percent Effect,"30.3 µM, […]",-36.76%
